Here are results for three molecules from the supplement of paper PMC8728848.

What all share (experiment): glycan array binding signal (z-score within array); higher = stronger binding
What all share (details): glycan notation: IUPAC condensed, linker removed

The target of assay [1] is Neu5Ac(a2-3)Gal(b1-3)[Neu5Ac(a2-6)]GlcNAc(b1-3)[Fuc(a1-3)[Gal(b1-4)]GlcNAc(b1-6)]Gal(b1-4)Glc. Summed up: (§1)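 Glycan array data were curated from 3228 arrays in the Consortium for Functional Glycomics database and kept only where the protein sequence was available. Glycan names were converted to IUPAC-condensed notation, and columns mapping to the same glycan were averaged. The binding signal is a within-array Z-score, averaged across arrays of the same protein sequence at different concentrations or buffers and across linkers. Negative Z-scores can be read as non-binding.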

Assay [2] deals with Neu5Ac(a2-3)Gal(b1-4)GlcNAc(b1-2)Man. Summed up: as §1
The target in assay [3] is Neu5Ac(a2-3)Gal(b1-4)[Fuc(a1-3)]GlcNAc(b1-3)Gal(b1-4)[Fuc(a1-3)]GlcNAc(b1-3)Gal(b1-4)[Fuc(a1-3)]GlcNAc. The essentials:
as §1

Assay [4] concerns the target Neu5Ac(a2-3)Gal(b1-4)[Fuc(a1-3)]GlcNAc(b1-3)GalNAc. The essentials:
as §1

The target in assay [5] is Neu5Ac(a2-6)Gal(b1-4)GlcNAc(b1-3)Gal(b1-4)GlcNAc(b1-3)Gal(b1-4)GlcNAc. The essentials: as §1
Assay [6] has as its target Neu5Ac(a2-6)Gal(b1-4)GlcNAc(b1-6)GalNAc. Summed up:
as §1

The target in assay [7] is Neu5Ac(a2-8)Neu5Ac(a2-3)Gal(b1-3)GalNAc(b1-4)[Neu5Ac(a2-8)Neu5Ac(a2-3)]Gal(b1-4)Glc. Summed up: as §1
For a further assay, the target named is Neu5Ac(b2-6)GalNAc. The essentials:
as §1

Assay [8] deals with Neu5Ac9Ac(a2-3)Gal(b1-3)GlcNAc. The essentials:
as §1

Assay [9] deals with Fuc(a1-2)Gal(b1-4)GlcNAc(b1-3)Gal(b1-4)GlcNAc. Summed up:
as §1

Assay [10] deals with Fuc(a1-2)Gal(b1-4)[Fuc(a1-3)]GlcNAc(b1-3)Gal(b1-4)[Fuc(a1-3)]GlcNAc. The essentials:
as §1

Assay [11] addresses Fuc(a1-2)[Gal(a1-3)]Gal(b1-4)[Fuc(a1-3)]GlcNAc. Summed up:
as §1

For assay [12], the target named is Fuc(a1-3)[Gal(b1-4)]GlcNAc(b1-2)Man(a1-3)[Fuc(a1-3)[Gal(b1-4)]GlcNAc(b1-2)Man(a1-6)]Man(b1-4)GlcNAc(b1-4)[Fuc(a1-6)]GlcNAc. Summed up: as §1
Assay [13] concerns the target Gal(a1-3)Gal(b1-4)[Fuc(a1-3)]GlcNAc(b1-2)Man(a1-3)[Gal(a1-3)Gal(b1-4)[Fuc(a1-3)]GlcNAc(b1-2)Man(a1-6)]Man(b1-4)GlcNAc(b1-4)GlcNAc. Summed up: as §1
In a further assay the target is Gal(a1-3)GalNAc. The essentials:
as §1

The next assay deals with Gal(a1-6)Glc. The essentials: as §1
The target in the next assay is Gal(b1-3)Gal(b1-4)GlcNAc. Summed up: as §1
A further assay deals with Gal(b1-3)GalNAc. The essentials: as §1
In assay [14] the target is Gal(b1-3)GalNAc(a1-3)[Fuc(a1-2)]Gal(b1-4)GlcNAc. Summed up: as §1
Assay [15] deals with Gal(b1-3)GlcNAc(b1-2)Man(a1-3)[Gal(b1-3)GlcNAc(b1-2)Man(a1-6)]Man(b1-4)GlcNAc(b1-4)[Fuc(a1-6)]GlcNAc. The essentials: as §1
In assay [16] the target is Gal(b1-3)[Fuc(a1-4)]GlcNAc(b1-3)Gal(b1-4)[Fuc(a1-3)]GlcNAc. Summed up:
as §1

Assay [17] concerns the target Gal(b1-4)GlcNAc(b1-2)Man(a1-6)Man(b1-4)GlcNAc(b1-4)GlcNAc. Summed up:
as §1

The next assay concerns the target Gal3S(b1-4)Glc6S. Summed up:
as §1

The target of the next assay is Gal3S(b1-4)GlcNAc6S. The essentials: as §1
A further assay addresses Gal3S6S(b1-4)GlcNAc6S. The essentials:
as §1

A further assay addresses Gal6S(b1-4)GlcNAc. The essentials: as §1
Assay [18] concerns the target GlcNAc(a1-4)Gal(b1-4)GlcNAc(b1-3)Gal(b1-4)GlcNAc. The essentials: as §1
Assay [19] has as its target GlcNAc(b1-2)Man(a1-3)[GlcNAc(b1-2)Man(a1-6)]Man(b1-4)GlcNAc(b1-4)[Fuc(a1-6)]GlcNAc. The essentials:
as §1

The target in assay [20] is GlcNAc(b1-3)[GlcNAc(b1-6)]GalNAc. The essentials:
as §1

In assay [21] the target is GlcNAc(b1-4)GlcNAc(b1-4)GlcNAc(b1-4)GlcNAc(b1-4)GlcNAc. The essentials: as §1
The next assay concerns the target GlcNAc3Prop(b1-4)GlcNAc. Summed up:
as §1

In assay [22] the target is Man(a1-2)Man(a1-3)[Man(a1-2)Man(a1-6)]Man. Summed up:
as §1

The target in the next assay is Man(a1-6)Man. Summed up: as §1
Assay [23] deals with Neu5Ac(a2-3)Gal(b1-4)GlcNAc(b1-3)Gal(b1-4)[Fuc(a1-3)]GlcNAc. The essentials:
as §1

The target in assay [24] is Neu5Gc(a2-3)Gal(b1-4)GlcNAc. The essentials: as §1
The target of assay [25] is Fuc(a1-2)Gal(b1-4)GlcNAc(b1-3)Gal(b1-4)GlcNAc(b1-3)Gal(b1-4)GlcNAc. Summed up: as §1
The target in assay [26] is Fuc(a1-2)Gal(b1-4)[Fuc(a1-3)]GlcNAc(b1-3)Gal(b1-4)[Fuc(a1-3)]GlcNAc(b1-3)Gal(b1-4)[Fuc(a1-3)]GlcNAc. The essentials:
as §1

The target in assay [27] is Fuc(a1-2)[GalNAc(a1-3)]Gal(b1-4)GlcNAc. The essentials:
as §1

The target in a further assay is Fuc(a1-3)GlcNAc. The essentials:
as §1

A further assay has as its target Gal(a1-4)Gal(b1-4)Glc. The essentials: as §1
Another assay has as its target Gal(b1-2)Gal. The essentials:
as §1

The target of assay [28] is Gal(b1-3)GalNAc(b1-4)[Neu5Ac(a2-3)]Gal(b1-4)Glc. Summed up:
as §1

In the next assay the target is Gal(b1-4)GlcNAc. Summed up:
as §1

Assay [29] has as its target Gal(b1-4)GlcNAc(b1-3)Gal(b1-4)[Fuc(a1-3)]GlcNAc(b1-3)Gal(b1-4)[Fuc(a1-3)]GlcNAc. The essentials:
as §1

Another assay concerns the target Gal3S(b1-4)GlcNAc. The essentials: as §1
The next assay addresses Gal4S6S(b1-4)GlcNAc. The essentials: as §1
In a further assay the target is Gal6S(b1-4)Glc6S. Summed up: as §1
In the next assay the target is Glc(a1-4)Glc. The essentials: as §1
For a further assay, the target named is Glc(a1-6)Glc(a1-6)Glc. The essentials: as §1
A further assay deals with Glc(b1-4)Glc. Summed up: as §1
The target of assay [30] is Man(a1-2)Man(a1-2)Man(a1-6)[Man(a1-3)]Man. The essentials: as §1
Assay [31] addresses Neu5Ac(a2-3)[GalNAc(b1-4)]Gal(b1-4)Glc. Summed up: as §1
Another assay has as its target Neu5Gc(a2-3)Gal(b1-4)Glc. Summed up: as §1

The full list was thinned out, with the strongest signals kept by preference.

B1: OrfX (Escherichia coli), Q9X4B6_ECOLX (protein)
chain: MIKIARIAVTLGLLSSLGAQAYAAGLVVNDNDLRNDLAWLSDRGVIHLSLSTWPLSQEEIARALKKAKPSYSSEQVVLARINQRLSALKADFRVTGYTSTDQPGTPQGFGQTQPADNSLGLAFNNSGEWWDVHLQGNVEGGERISNGSRFNANGAYGAVKFWNQWLSFGQVPQWWGPGYEGSLIRGDAMRPMTGFLMQRAEQAAPETWWLRWVGPWQYQISASQMNQYTAVPHAKIIGGRFTFTPFQSLELGASRIMQWGGEGRPQSFSSFWDGFTGHDNTGTDNEPGNQLAGFDFKFKLEPTLGWPVSFYGQMVGEDESGYLPSANMFLGGVEGHHGWGKDTVNWYVEAHDTRTNMSRTNYSYTHHIYKDGYYQQGYPLGDAMGGDGQLIAGKVELITEDNQRWSTRLVYAKVNPENQSINKAFPHADTLKGLQLGWSGDVYQSVRLNTSLWYTNANNSDSDDVGASAGIEIPFSL
B1: the “glycan array binding signal (z-score)” value was -0.357 in [1]; 7.89 in assay [2]; -0.34 in assay [3]; 7.1 in assay [4]; -0.288 in assay [5]; 3.4 in assay [6]. The “glycan array binding signal (z-score)” value in assay [7] is -0.409; with Neu5Ac(b2-6)GalNAc it was -0.166; in assay [8] it was -0.162.

B2: FedF (Escherichia coli), Q47212 (protein)
chain: MRLKYILIIPLLLISLSVFASTLQVDKSVSYDWINSSASSAQVTGTLLGTGKTNTTQMPALYTWQHQIYNVNFIPSSSGTLTCQAGTILVWKNGRETQYALECRVSIHHSSGSINESQWGQQSQVGFGTACGNKKCRFTGFEISLRIPPNAQTYPLSSGDLKGSFSLTNKEVNWSASIYVPAIAKSYRLDTSITLPDTVNLKQNQATPVYYTFSAPSVSNTITGIPNQNDMPSSNVKLTIGPIQSKTTALYVQPDATGSWYDLSKSITMTVVKSSMLNFKGINAKPGNVTLSVPIVFEIQ
For B2, the “glycan array binding signal (z-score)” value is -0.446 in assay [9]; -0.053 in assay [10]; 0.755 in [11]; -0.17 in [12]; -0.084 in [13]; -0.219 with Gal(a1-3)GalNAc. Moreover, the “glycan array binding signal (z-score)” value with Gal(a1-6)Glc is 0.241; in the assay with Gal(b1-3)Gal(b1-4)GlcNAc it was -0.144; with Gal(b1-3)GalNAc it was -0.092; in [14], -0.088; in assay [15], 0.741; in assay [16] it was -0.274. In addition, the “glycan array binding signal (z-score)” value in assay [17] worked out at 0.184; in the assay with Gal3S(b1-4)Glc6S it was 1.04; with Gal3S(b1-4)GlcNAc6S it was 0.729; in the assay with Gal3S6S(b1-4)GlcNAc6S, 1.97; with Gal6S(b1-4)GlcNAc it was 0.402; in [18], 0.918. The “glycan array binding signal (z-score)” value is 1.99 in [19]; -0.248 in assay [20]; -0.269 in [21]; 13.7 with GlcNAc3Prop(b1-4)GlcNAc; 0.257 in [22]; -0.145 in the assay with Man(a1-6)Man. Also, the “glycan array binding signal (z-score)” value in [23] is -0.292; in assay [24], -0.223.

B3: FaeGac (Escherichia coli) (protein)
chain: WMTGDFNGSVDIGGSITADDYRQKWEWKVGTGLNGFGNVLNDLTNGGTKLTITVTGNKPILLGRTKEAFATPVTGGVDGIPHIAFTDYEGASVVLRNPDGETNKKGLAYFVLPMKNAEGTKVGSVKVNASYAGVLGRGGVTSADGELLSLFADGLSSIFYGGLPRGSELSAGSAAAERTKLFGSLSRNDILGQIQRVNANITSLVDVAGSYRENMEYTDGTVVSAAYALGIANGQTIEATFNQAVTTSTQWSAPLNVAITYY
B3: the “glycan array binding signal (z-score)” value is -0.23 in [9]; -0.359 in [25]; -0.161 in assay [26]; -0.577 in [27]; 0.65 in the assay with Fuc(a1-3)GlcNAc; -0.179 with Gal(a1-4)Gal(b1-4)Glc. The “glycan array binding signal (z-score)” value with Gal(b1-2)Gal was 0.274; in assay [28], -0.107; in the assay with Gal(b1-4)GlcNAc it was -0.506; in assay [29], 0.771; in the assay with Gal3S(b1-4)GlcNAc it was 0.384; with Gal3S6S(b1-4)GlcNAc6S it was -0.43. For the same molecule, the “glycan array binding signal (z-score)” value with Gal4S6S(b1-4)GlcNAc is -0.495; in the assay with Gal6S(b1-4)Glc6S, 0.68; with Glc(a1-4)Glc it was 10.9; in the assay with Glc(a1-6)Glc(a1-6)Glc it was 6.96; in the assay with Glc(b1-4)Glc, 2.95; in assay [30], 2.13. In addition, the entries for the “glycan array binding signal (z-score)” value (in assay [31]; in the assay with Neu5Gc(a2-3)Gal(b1-4)Glc) were 0.008 and -0.764, respectively.
